# Laboratory results from PubChem BioAssay (NCATS).
# Results filed as inconclusive are left out. Where a call stands in place of a potency, no number is given. Values without a mark were called inactive. Activity calls are given as the source filed them. Calls come from the whole dose curve; as a rule, active = well fitted curve in the direction sought with a large enough effect; inconclusive = small, poorly fitted or top-dose-only effect, or another doubt; inactive = no such curve, though single readings can be large; an effect the other way counts as inactive or inconclusive.
# How the values were obtained:
# [1] = Quantitative highthroughput screen to assess conditional lethalithy of P12 Ichikawa cells grown in Human Plasma-Like Medium with dialyzed fetal bovine serum (HPLM+ds) (AID 1963879); conditions: Potency: viability; note: nearly all actives have a fitted effect of over 35% in size; note: potency is the fitted concentration of half-maximal effect; for viability: series mostly up to about 46 µM
# Summary of the method: (§1)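 Each medium arm—HPLM with 10% dialyzed FBS, or RPMI1640 with 5 mM glucose and 10% untreated or dialyzed FBS—was screened against an 11-point, 3-fold compound titration for 48 h at 37 °C, with CellTiter-Glo luminescence as endpoint.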
# [2] = Quantitative highthroughput screen to assess conditional lethalithy of NOMO1 cells grown in Human Plasma-Like Medium with dialyzed fetal bovine serum (HPLM+ds) (AID 1963878); note: nearly all actives have a fitted effect of over 35% in size; note: potency is the fitted concentration of half-maximal effect
# Summary of the method: as §1
# [3] = Quantitative highthroughput screen to assess conditional lethalithy of P12 Ichikawa cells grown in RPMI1640 with dialyzed fetal bovine serum (RPMI+ds) (AID 1963880); conditions: Potency: P12-Ichikawa viability; note: nearly all actives have a fitted effect of over 35% in size; note: potency is the fitted concentration of half-maximal effect
# Summary of the method: as §1
# [4] = Quantitative highthroughput screen to assess conditional lethalithy of P12 Ichikawa cells grown in RPMI1640 with untreated serum (RPMI+s) (AID 1963881); conditions: Potency: viability; note: nearly all actives have a fitted effect of over 35% in size; note: potency is the fitted concentration of half-maximal effect; for viability: series mostly up to about 46 µM
# Summary of the method: as §1
# [5] = Quantitative highthroughput screen to assess conditional lethalithy of SEM cells grown in Human Plasma-Like Medium with dialyzed fetal bovine serum (HPLM+ds) (AID 1963882)
# Summary of the method: as §1
# [6] = Quantitative highthroughput screen to assess conditional lethalithy of SEM cells grown in RPMI1640 with unreated serum (RPMI+s) (AID 1963883); note: nearly all actives have a fitted effect of over 35% in size; note: potency is the fitted concentration of half-maximal effect
# Summary of the method: as §1
# [7] = Quantitative highthroughput screen to assess conditional lethalithy of SEM cells grown in RPMI1640 with dialyzed fetal bovine serum (RPMI+ds) (AID 1963884); note: nearly all actives have a fitted effect of over 35% in size; note: potency is the fitted concentration of half-maximal effect; for viability: series mostly up to about 46 µM
# Summary of the method: as §1
# [8] = Cellular viability qHTS for adrenocortical cancer (ACC) cell line SW-13 (AID 1963989); conditions: SW-13 ACC cells viability, CellTiter-Glo, 48 h; activity (max response): stronger effect = lower value;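 note: cells grown in serum-free medium with ITS supplement; nearly all actives have a fitted effect of over 65% in size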
# Summary of the method: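 Viability was read as CellTiter-Glo luminescence after 48 h compound treatment (up to 46 uM final) of SW-13 cells grown serum-free; titration curves were fit with a four-parameter logistic model to give IC50 and efficacy.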
# [9] = Cellular viability qHTS for adrenocortical cancer (ACC) cell line NCI-H295R (AID 1963990); note: nearly all actives have a fitted effect of over 60% in size
# Summary of the method: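 CellTiter-Glo ATP luminescence, read 48 h after compound addition, measured viability of NCI-H295R adrenocortical cells grown serum-free with ITS. Final concentrations spanned up to 46 uM. Data normalized to DMSO and doxorubicin, fitted for IC50 and maximal response.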
structure (smiles),measurement,setting,value
CN(C)C(=N)N=C(N)N,Potency,[1],26400 nM (active)
CON(C)C(=O)N1N=C(c2cc(F)ccc2F)S[C@]1(CCCN)c1ccccc1,Potency,[2],inactive
same,Potency,[3],inactive
same,Potency,[4],inactive
same,Potency,[5],inactive
same,Potency,[6],inactive
same,Potency,[7],inactive
CN[C@H]1[C@@H](O[C@@H]2[C@H](O[C@@H]3[C@@H](O)[C@@H](O)[C@@H](N=C(N)N)[C@@H](O)[C@@H]3N=C(N)N)O[C@H](C)[C@@]2(O)C=O)O[C@@H](CO)[C@@H](O)[C@H]1O,Potency,[1],inactive
same,Potency,[3],inactive
same,Potency,[4],inactive
same,Potency,[5],inactive
same,Potency,[6],inactive
same,Potency,[7],inactive
CC(C)N(CC[C@H](c1ccccc1)c1cc(CO)ccc1O)C(C)C,Potency,[1],inactive
same,Potency,[3],inactive
same,Potency,[4],inactive
same,Potency,[5],inactive
same,Potency,[6],inactive
Clc1ccc2ncc(-c3cccc(NC4CNC4)n3)n2c1,Potency,[2],20.9 µM (active)
same,Potency,[4],23.5 µM (active)
same,activity (max response),[8],12.3%
same,Potency,[9],inactive
C=CCc1ccc(O)c(-c2ccc(O)c(CC=C)c2)c1,Potency,[1],132 nM (active)
same,Potency,[3],526 nM (active)
same,Potency,[4],1.05 µM (active)
Oc1ccc(C=Cc2cc(O)cc(O)c2)cc1,Potency,[2],14.8 µM (active)
same,Potency,[6],11.8 µM (active)
same,Potency,[7],20.9 µM (active)
Nc1nc(NCCNc2ncc(-n3ccnc3)c(-c3ccc(Cl)cc3Cl)n2)ccc1[N+](=O)[O-],Potency,[1],inactive
same,Potency,[3],inactive
same,Potency,[4],inactive
same,Potency,[5],inactive
same,Potency,[6],inactive
same,activity (max response),[8],-10%
same,Potency,[9],inactive
COc1cc(OC)c(C=CS(=O)(=O)Cc2ccc(OC)c(NCC(=O)O)c2)c(OC)c1,Potency,[1],264 nM (active)
same,Potency,[3],166 nM (active)
same,Potency,[4],0.235 µM (active)
same,Potency,[6],0.209 µM (active)
same,Potency,[7],0.118 µM (active)
